# Unmarked numbers belong to inactive results. The list shows a part of the results. Calls of active or inactive are those of the source.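 The calls were made as follows, unless noted: active = inhibition above the mean over all tested compounds plus 3 SD, which no compound reached; inactive = the rest.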
# Tests used:
# [1] = tested on: HIV-1 integrase (multimerization); assay: HIV-1 IN multimer formation enhancers, counter-screen for LEDGF/p75 integration inhibitor project, biochemical, TR-FRET (AID 1053131; in the data active = activation above about 8.9%); conditions: TR-FRET HIV-1 integrase multimerization, at 7.7 µM, active compounds read high
# [2] = TR-FRET optical interference artefacts, confirmation, artefact control for LEDGF/p75-dependent integration inhibitor project, biochemical, HIV-1 IN multimerization (AID 1053135); conditions: TR-FRET optical interference counterscreen, at 7.7 µM, active compounds read high;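 also: 0% = integrase with antibodies and DMSO and 100% = antibodies without integrase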
# [3] = tested on: HIV-1 integrase / human LEDGF/p75 complex; assay: inhibitors of HIV-1 IN-LEDGF/p75 DNA integration, confirmation, biochemical, TR-FRET (AID 1053136; in the data active = inhibition above about 14%); conditions: TR-FRET LEDGF/p75-dependent HIV-1 integration, at 3.7 µM, active compounds read high
# [4] = KLF5 expression inhibitors, confirmation, DLD-1 cells, luminescence (AID 1834;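 active = inhibition above a set limit taken from the earlier primary screen, cut at about 63% in these data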;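 also: 0% = DMSO wells and 100% = LY294002 at 200 µM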); conditions: DLD-1 KLF5 promoter firefly luciferase reporter, at 4 µM, active compounds read high
# [5] = cytotoxicity in rat IEC-6 cells, cytotoxicity control for KLF5 inhibitor project, cell-based, luminescence, triplicate (AID 1905; in the data active = inhibition above about 23%;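 also: cells exposed to compounds for 48 hours before viability read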); conditions: IEC-6 rat intestinal cells, viability luminescence; at 4 µM; active compounds read high
# [6] = target: Glutathione S-transferase omega-1 (Homo sapiens) (UniProt P78417); assay: GSTO1 inhibitor hit confirmation, counter-screen for RBBP9 inhibitor project, biochemical, fluorescence polarization, triplicate (AID 2176;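 active = inhibition above the primary screen's cutoff, its mean inhibition plus 3 SD, cut at about 35% in these data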;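 also: loss of polarization as inhibitors block binding of rhodamine sulfonate ester activity probe; 0% = GSTO1 with DMSO and 100% = wells lacking GSTO1 enzyme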); conditions: recombinant GSTO1, probe fluorescence polarization; at 5.96 µM; active compounds read high
# Glutathione S-transferase omega-1 (Homo sapiens), sequence (P78417 whole entry, looked up): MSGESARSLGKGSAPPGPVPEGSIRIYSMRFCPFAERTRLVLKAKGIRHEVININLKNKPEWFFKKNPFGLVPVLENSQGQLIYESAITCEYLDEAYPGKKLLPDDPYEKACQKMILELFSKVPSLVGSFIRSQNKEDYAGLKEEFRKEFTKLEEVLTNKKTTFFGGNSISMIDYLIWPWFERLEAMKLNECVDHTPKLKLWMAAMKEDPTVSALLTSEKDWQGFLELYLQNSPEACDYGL
# [7] = target: Platelet-activating factor acetylhydrolase (Homo sapiens) (UniProt Q13093); assay: pPAFAH (PLA2G7) enzyme inhibitors, confirmation, biochemical, fluorescence polarization, human (AID 463230;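 active = mean inhibition of the triplicate above the hit cutoff set for the earlier primary screen, cut at about 25% in these data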;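 also: 0% = enzyme with DMSO and 100% = wells lacking pPAFAH enzyme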); conditions: recombinant pPAFAH, FP-Rh probe fluorescence polarization; at 3.39 µM; active compounds read high
# Platelet-activating factor acetylhydrolase (Homo sapiens), sequence (Q13093 whole entry, looked up): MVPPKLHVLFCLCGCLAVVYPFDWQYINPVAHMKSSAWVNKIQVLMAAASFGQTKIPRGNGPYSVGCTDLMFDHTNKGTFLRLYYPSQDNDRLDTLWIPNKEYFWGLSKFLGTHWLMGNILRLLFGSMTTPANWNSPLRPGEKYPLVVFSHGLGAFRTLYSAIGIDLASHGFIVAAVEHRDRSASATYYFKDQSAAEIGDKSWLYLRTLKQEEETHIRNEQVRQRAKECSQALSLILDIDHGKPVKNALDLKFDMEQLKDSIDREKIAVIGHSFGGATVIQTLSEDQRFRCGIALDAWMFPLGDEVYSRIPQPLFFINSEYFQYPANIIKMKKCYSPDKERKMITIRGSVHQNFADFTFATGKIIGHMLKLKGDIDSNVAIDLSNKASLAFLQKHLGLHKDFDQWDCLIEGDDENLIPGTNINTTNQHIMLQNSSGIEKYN
# [8] = growth loss of phage-infected E. coli expressing H. pylori AddAB, confirmation, AddAB inhibitor project, absorbance, E. coli V3065, T4 phage, triplicate (AID 488942;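 active = mean inhibition above a set limit taken from the earlier primary screen, cut at about 13% in these data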;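 also: higher means less bacterial growth since AddAB block lets phage replicate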); conditions: OD, at 11.9 µM, active compounds read high, T4 phage with gene 2 nonsense mutations
# [9] = growth loss of RecBCD+ E. coli with mutant T4 phage, counter-screen for AddAB inhibitor project, absorbance, V66 E. coli (AID 488955;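 active = mean inhibition above the mean of solvent-only control wells plus 3 SD, cut at about 4% in these data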;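 also: optical density read after an 18 h incubation at 37 °C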); conditions: OD growth, at 11.9 µM, active compounds read high
# [10] = bacterial viability inhibition counter-screen, confirmation, counter-screen for AddAB inhibitor project, absorbance (AID 488956; in the data active = inhibition above about 25%); conditions: absorbance (AddAB counterscreen), at 11.9 µM, active compounds read high
# [11] = growth loss of phage-infected RecBCD+ E. coli, confirmation, RecBCD inhibitor project, absorbance, E. coli V66, T4 gene 2 phage (AID 651982;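 active = mean inhibition over triplicates exceeding the hit threshold derived in the original primary screen, cut at about 11% in these data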); conditions: E. coli V66 + T4 2- phage, growth OD; at 11.9 µM; active compounds read high
# [12] = E. coli viability inhibition, counter-screen for RecBCD inhibitor project, absorbance, high throughput (AID 651983; in the data active = inhibition above about 20%;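 also: E. coli strain V66 grown with compound alone and no phage infection; 0% = bacteria with DMSO vehicle only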); conditions: absorbance (OD) growth, at 11.9 µM, active compounds read high
# [13] = growth loss of phage-infected AddAB-carrying E. coli, confirmation, counter-screen for RecBCD inhibitor project, absorbance, E. coli V3065, T4 phage (AID 651984;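 active = mean inhibition above the solvent-only control wells' mean plus 3 SD, cut at about 22% in these data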;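 also: higher means less bacterial growth from phage killing when AddAB is blocked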); conditions: E. coli expressing H. pylori AddAB + T4 phage, OD growth; at 11.9 µM; active compounds read high; gene 2 mutant T4, recBCD-deleted host
# [14] = target: Protein phosphatase methylesterase 1 (Homo sapiens) (UniProt Q9Y570); assay: PME-1 inhibitor activity retest, confirmation, biochemical, fluorescence polarization, FP-Rh probe, triplicate (AID 2171;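 active = inhibition above the hit cutoff set in the earlier primary screen, cut at about 27% in these data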;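 also: 0% = enzyme with DMSO and 100% = wells lacking PME-1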); conditions: recombinant PME-1, FP-Rh probe fluorescence polarization; at 5.9 µM; active compounds read high
# Protein phosphatase methylesterase 1 (Homo sapiens), sequence (Q9Y570 whole entry, looked up): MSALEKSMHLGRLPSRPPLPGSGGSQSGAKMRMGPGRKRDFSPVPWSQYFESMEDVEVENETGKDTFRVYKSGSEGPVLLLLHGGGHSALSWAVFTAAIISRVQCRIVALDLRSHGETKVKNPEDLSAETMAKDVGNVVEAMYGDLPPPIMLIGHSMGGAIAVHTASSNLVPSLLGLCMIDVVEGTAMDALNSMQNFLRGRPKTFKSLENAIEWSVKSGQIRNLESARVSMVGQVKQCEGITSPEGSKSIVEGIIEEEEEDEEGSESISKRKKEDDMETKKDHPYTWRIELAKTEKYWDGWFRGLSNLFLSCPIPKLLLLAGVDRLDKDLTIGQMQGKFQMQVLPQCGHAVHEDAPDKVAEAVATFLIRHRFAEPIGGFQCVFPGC
# [15] = tested on: Fam108b (Abhd17b) serine hydrolase [Mus musculus]; assay: mouse Fam108b serine hydrolase inhibitors, confirmation, counter-screen for RBBP9 inhibitor project, biochemical, fluorescence polarization, triplicate (AID 1978;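 active = inhibition above a limit from the primary screen, the mean over all compounds plus 3 SD, cut at about 19% in these data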;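 also: 0% = median of active Fam108b wells and 100% = catalytically dead S170A mutant; inhibitors free the probe so polarization falls as inhibition rises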); conditions: recombinant Fam108b, FP-Rh probe fluorescence polarization; at 9.51 µM; active compounds read high
# [16] = target: Bcl-2-like protein 1 (Homo sapiens) (UniProt Q07817); assay: Bcl-xL inhibitors blocking Bim BH3 binding, confirmation, counter-screen for MCL1 inhibitor project, biochemical, fluorescence polarization (AID 2166;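 active = inhibition above a cutoff equal to the mean inhibition of all tested compounds plus 3 SD, cut at about 30% in these data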); conditions: GST-Bcl-xL / FITC-Bim BH3 peptide FP binding; at 10.9 µM; active compounds read high
# Bcl-2-like protein 1 (Homo sapiens), sequence (Q07817 whole entry, looked up): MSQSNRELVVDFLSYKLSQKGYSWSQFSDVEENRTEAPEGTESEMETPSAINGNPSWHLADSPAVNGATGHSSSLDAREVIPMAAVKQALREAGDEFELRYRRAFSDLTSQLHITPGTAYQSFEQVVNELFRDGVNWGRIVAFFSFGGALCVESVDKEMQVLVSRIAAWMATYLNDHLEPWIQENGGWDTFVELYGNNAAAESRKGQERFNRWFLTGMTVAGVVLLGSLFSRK
# [17] = target: Induced myeloid leukemia cell differentiation protein Mcl-1 (Homo sapiens) (UniProt Q07820); assay: inhibitors of MCL1 binding to BIM-BH3, confirmation, biochemical, fluorescence polarization, triplicate (AID 2168;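 active = inhibition above the average of all tested compounds plus 3 SD, cut at about 40% in these data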;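 also: 0% = DMSO wells and 100% = unlabeled Bim-BH3 control peptide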); conditions: GST-MCL1 / FITC-Bim-BH3 fluorescence polarization; at 10.9 µM; active compounds read high
# Induced myeloid leukemia cell differentiation protein Mcl-1 (Homo sapiens), sequence (Q07820 whole entry, looked up): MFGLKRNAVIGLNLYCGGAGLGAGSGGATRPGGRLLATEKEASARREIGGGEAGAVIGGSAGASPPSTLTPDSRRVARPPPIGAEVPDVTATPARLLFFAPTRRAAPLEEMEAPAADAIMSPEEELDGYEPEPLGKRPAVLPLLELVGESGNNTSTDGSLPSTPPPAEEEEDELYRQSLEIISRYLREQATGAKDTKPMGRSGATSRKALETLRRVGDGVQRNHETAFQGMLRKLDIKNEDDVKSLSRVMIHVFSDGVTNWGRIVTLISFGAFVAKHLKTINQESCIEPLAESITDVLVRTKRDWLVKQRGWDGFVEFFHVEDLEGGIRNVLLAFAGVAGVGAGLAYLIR
# [18] = target: Protein-arginine deiminase type-4 (Homo sapiens) (UniProt Q9UM07); assay: human PAD4 inhibitors, confirmation, biochemical, fluorescence polarization (AID 488796;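 active = mean inhibition across replicates above the hit cutoff set by the earlier primary screen, cut at about 15% in these data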;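 also: inhibitors block active-site labeling by the probe so polarization falls; 0% = PAD4 with probe and DMSO and 100% = probe without PAD4 enzyme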); conditions: recombinant PAD4, RCA probe fluorescence polarization; at 6.36 µM; active compounds read high
# Protein-arginine deiminase type-4 (Homo sapiens), sequence (Q9UM07 whole entry, looked up): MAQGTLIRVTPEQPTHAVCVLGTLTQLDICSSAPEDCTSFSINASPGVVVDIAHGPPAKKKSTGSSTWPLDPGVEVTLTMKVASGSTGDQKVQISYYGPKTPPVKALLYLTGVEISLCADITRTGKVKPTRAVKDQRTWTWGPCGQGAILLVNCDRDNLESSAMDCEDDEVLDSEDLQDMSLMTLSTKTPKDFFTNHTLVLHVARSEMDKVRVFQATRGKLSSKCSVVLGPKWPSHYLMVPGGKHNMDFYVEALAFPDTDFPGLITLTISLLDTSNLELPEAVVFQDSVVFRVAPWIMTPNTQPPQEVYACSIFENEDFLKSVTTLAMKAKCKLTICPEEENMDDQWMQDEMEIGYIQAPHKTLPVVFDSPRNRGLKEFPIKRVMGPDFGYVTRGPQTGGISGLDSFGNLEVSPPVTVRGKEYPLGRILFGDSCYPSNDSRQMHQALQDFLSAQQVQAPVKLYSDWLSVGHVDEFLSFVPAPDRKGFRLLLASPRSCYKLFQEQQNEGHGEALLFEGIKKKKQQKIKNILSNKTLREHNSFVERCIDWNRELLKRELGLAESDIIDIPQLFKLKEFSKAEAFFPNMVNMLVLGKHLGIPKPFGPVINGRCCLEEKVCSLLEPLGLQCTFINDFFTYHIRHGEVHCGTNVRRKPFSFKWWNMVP
# [19] = compounds interfering with TAMRA-BSA probe, counter-screen for TCR-CD3 interaction inhibitor project, biochemical, fluorescence, TAMRA-labeled BSA (AID 652035; in the data active = inhibition above about 23%;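 also: 0% = buffer low control and 100% = reference high control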); conditions: TAMRA-labeled BSA probe fluorescence counterscreen; at 9.4 µM; active compounds read high
# [20] = tested on: T-cell receptor (TCR)-CD3 interaction, human; assay: TCR-CD3 interaction inhibitors, retest, confirmation, biochemical, fluorescence, TAMRA-labeled TCR probe (AID 652036; in the data active = inhibition above about 19%); conditions: TAMRA-labeled TCR probe fluorescence binding assay; at 9.4 µM; active compounds read high
# [21] = target: (Lyso)-N-acylphosphatidylethanolamine lipase (Mus musculus) (UniProt Q8VD66); assay: ABHD4 inhibitors, retest, confirmation, biochemical, fluorescence polarization, mouse (AID 720658;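 active = mean inhibition across replicates above the hit cutoff set in the primary screen, cut at about 30% in these data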;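 also: 0% = wild-type ABHD4 with DMSO and 100% = catalytically dead S159A mutant with DMSO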); conditions: purified mABHD4, FP-Rh probe fluorescence polarization; at 8.92 µM; active compounds read high
# (Lyso)-N-acylphosphatidylethanolamine lipase (Mus musculus), sequence (Q8VD66 whole entry, looked up): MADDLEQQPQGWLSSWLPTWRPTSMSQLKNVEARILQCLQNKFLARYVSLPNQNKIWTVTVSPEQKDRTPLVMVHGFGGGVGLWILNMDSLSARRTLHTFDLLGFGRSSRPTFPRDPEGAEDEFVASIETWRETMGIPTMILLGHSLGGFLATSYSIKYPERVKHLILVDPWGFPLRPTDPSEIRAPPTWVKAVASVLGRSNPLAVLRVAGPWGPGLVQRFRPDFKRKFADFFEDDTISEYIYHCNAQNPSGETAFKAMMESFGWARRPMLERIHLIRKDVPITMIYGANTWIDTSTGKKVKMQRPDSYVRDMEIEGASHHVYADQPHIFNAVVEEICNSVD
# [22] = target: Serine protease HTRA1 (Homo sapiens) (UniProt Q92743); assay: HTRA1 protease inhibitors, retest, confirmation, biochemical, fluorescence polarization (AID 540248;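 active = mean inhibition over three repeats above a set limit taken from the earlier primary screen, cut at about 37% in these data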;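 also: 0% = HTRA1 with DMSO and 100% = wells lacking HTRA1; inhibitors block probe binding so polarization drops and inhibition rises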); conditions: recombinant HTRA1, FP-rhodamine activity-based probe, at 5.96 µM, active compounds read high
smiles,measurement,setting,value
Cc1cc(Oc2ccc(Cl)cc2)nc(SCC(=O)c2ccccc2)n1,activation,[1],-0.31%
same,inhibition,[2],1.56%
same,inhibition,[3],-0.68%
COc1ccc(S(=O)(=O)N2CCCCC2)cc1C(=O)NC1CCS(=O)(=O)C1 (configuration not stated),activation,[1],-2.17%
same,inhibition,[2],10.9%
same,inhibition,[3],-3.25%
O=C1OC(/C=C/c2ccccc2)=NC/1=C/c1ccco1,activation,[1],-0.93%
same,inhibition,[2],4.71%
same,inhibition,[3],-2.29%
O=C(NC1CCCCC1)N1CCc2[nH]c3ccccc3c2C1,activation,[1],1.36%
same,inhibition,[2],-6.83%
same,inhibition,[3],2.35%
CCOC(=O)c1ccc(NC(=O)CSc2ncccn2)cc1,activation,[1],-0.25%
same,inhibition,[2],1.28%
same,inhibition,[3],-6.96%
O=C(c1cccc(C(F)(F)F)c1)N1CC[C@H]2[C@H](CCCN2Cc2cc(F)cc(F)c2)C1,activation,[1],0.05%
same,inhibition,[2],-0.14%
same,inhibition,[3],-8.63%
Oc1cc(O)c2c(c1)OC(c1ccc(O)c(O)c1)C(O)C2 (configuration not stated),activation,[1],10.4% (active)
same,inhibition,[2],-52.5%
same,inhibition,[3],-0.79%
CCn1nc(C)c(CN2CCN(Cc3ccc(OC)c(C)c3C)C(CCO)C2)c1C (configuration not stated),activation,[1],-0.07%
same,inhibition,[2],0.39%
same,inhibition,[3],-3.09%
CC(=O)OCC1(O)CC23CCC4c5ccoc5CCC4(C)C2CCC1C3 (configuration not stated),activation,[1],0.06%
same,inhibition,[2],-0.26%
same,inhibition,[3],9.45%
Cc1cc(C(=O)NN=C/C=C/c2ccco2)n[nH]1,activation,[1],10.3% (active)
same,inhibition,[2],-36.8%
same,inhibition,[3],6.81%
C=CCn1c2ccccc2c2nnc(SCc3[nH]c(=O)[nH]c3C(=O)CCCCC(=O)OCC)nc21,activation,[1],-0.48%
same,inhibition,[2],2.45%
same,inhibition,[3],24% (active)
CC(=NCc1ccc2c(c1)OCO2)C1=C(O)c2ccccc2C1=O,activation,[1],0.56%
same,inhibition,[2],-2.08%
same,inhibition,[3],-0.38%
Oc1cccc(/C=N/Nc2ccc(Cl)nn2)c1O,inhibition,[4],93.5% (active)
same,inhibition,[5],0.35%
same,inhibition,[6],7.85%
same,inhibition,[7],29.2% (active)
same,inhibition,[8],42.9% (active)
same,inhibition,[9],15.7% (active)
same,inhibition,[10],20.9%
same,inhibition,[11],7.26%
same,inhibition,[12],9.97%
same,inhibition,[13],26% (active)
same,activation,[1],10.1% (active)
same,inhibition,[2],-36.1%
same,inhibition,[3],10.1%
CN(Cc1ccc(F)cc1)C(=O)CN1C(=O)c2ccccc2S1(=O)=O,activation,[1],-1.2%
same,inhibition,[2],4.33%
same,inhibition,[3],-12.2%
CCOC(=O)c1ccc(Nc2cc3ccccc3c(=O)[nH]2)cc1,inhibition,[14],53.9% (active)
same,activation,[1],-1.62%
same,inhibition,[2],8.23%
same,inhibition,[3],29.8% (active)
C=CCn1c(=S)[nH]c2scc(-c3ccco3)c2c1=O,inhibition,[15],78.1% (active)
same,inhibition,[16],23.3%
same,inhibition,[17],37.9%
same,inhibition,[7],14.1%
same,activation,[1],4.85%
same,inhibition,[2],-24.4%
same,inhibition,[3],75.9% (active)
CN(C)c1ccc(C(CC(=O)O)C(=O)O)cc1 (configuration not stated),activation,[1],3.35%
same,inhibition,[2],-16.9%
same,inhibition,[3],0.73%
O=C(O)c1ccc(NN=CC2=C(N3CCOCC3)/C(=C/c3ccccc3)CC2)cc1,activation,[1],3.07%
same,inhibition,[2],-10.9%
same,inhibition,[3],16.6% (active)
Nc1ccc2nc3c(=O)[nH]c(=S)[nH]c3nc2c1,inhibition,[15],44.2% (active)
same,inhibition,[6],62% (active)
same,inhibition,[7],32.2% (active)
same,inhibition,[18],45.3% (active)
same,inhibition,[19],10.6%
same,inhibition,[20],120% (active)
same,inhibition,[21],53.5% (active)
same,activation,[1],48.6% (active)
same,inhibition,[2],-245%
same,inhibition,[3],83% (active)
CCOC(=O)c1c(C)oc2cc(Sc3ccccc3)c(O)c(O)c12,inhibition,[6],5.29%
same,activation,[1],0.78%
same,inhibition,[2],-2.84%
same,inhibition,[3],-5.02%
Oc1c(CN2CCOCC2)ccc(CN2CCOCC2)c1O,activation,[1],-0.48%
same,inhibition,[2],1.64%
same,inhibition,[3],15.7% (active)
CN(C(=O)COC(=O)c1cc(-c2ccco2)nc2ccccc12)C1CCS(=O)(=O)C1 (configuration not stated),inhibition,[16],34.6% (active)
same,inhibition,[17],95.6% (active)
same,inhibition,[6],38.5% (active)
same,inhibition,[19],3.94%
same,inhibition,[20],28.1% (active)
same,activation,[1],24.1% (active)
same,inhibition,[2],-121%
same,inhibition,[3],53.3% (active)
Cn1c(SCc2nc3ccccc3s2)nnc1-c1ccc2c(c1)OCO2,activation,[1],0.47%
same,inhibition,[2],-2.33%
same,inhibition,[3],-2.11%
Cc1cc(SCC(=O)NCCN2C(=O)CSC2=O)nc2ccccc12,activation,[1],0.99%
same,inhibition,[2],-4.97%
same,inhibition,[3],1.78%
O=S(=O)(Nc1ccc(O)c2ccccc12)c1ccc(OC(F)(F)F)cc1,inhibition,[6],38.2% (active)
same,inhibition,[18],15% (active)
same,activation,[1],1.57%
same,inhibition,[2],-5.75%
same,inhibition,[3],8.79%
Clc1ccc(C2=CSC3=Nc4cccc5cccc(c45)N23)cc1,inhibition,[6],85.1% (active)
same,inhibition,[18],-2.56%
same,inhibition,[22],13.7%
same,inhibition,[21],37.5% (active)
same,activation,[1],2.48%
same,inhibition,[2],-8.94%
same,inhibition,[3],24.5% (active)
